The inhibition is the drop in the measured response relative to a control, in per cent.

Molecules are shown by their SMILES. The campaign covered roughly 340,000 compounds. About 2,100 (0.62%) were called active. A selection follows. Potency and affinity values are given separately. Values without a mark were called inactive.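 Rule for the calls: active = first-screen hits whose inhibition reached a set limit at any dose in the follow-up dose series; inconclusive = inhibition above the set first-screen limit but never retested; inactive = the rest.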

This assay deals with Rac GTPase-activating protein 1 (Homo sapiens) (UniProt Q9H0H5). Put plainly: blockers of MgcRacGAP-driven Rac1 GTP hydrolysis – biochemical, ADP Hunter fluorescence, primary and confirmatory, confirmation (AID 624330).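 Note: fluorescence reports GDP produced by GAP-driven GTP hydrolysis.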 The settings on record: MgcRacGAP-stimulated Rac1 GTP hydrolysis, at 30 µM, stronger effect = higher value, GST-tagged Rac1 F28L mutant substrate.
Chain of Rac GTPase-activating protein 1 (Homo sapiens) (Q9H0H5 whole entry, looked up): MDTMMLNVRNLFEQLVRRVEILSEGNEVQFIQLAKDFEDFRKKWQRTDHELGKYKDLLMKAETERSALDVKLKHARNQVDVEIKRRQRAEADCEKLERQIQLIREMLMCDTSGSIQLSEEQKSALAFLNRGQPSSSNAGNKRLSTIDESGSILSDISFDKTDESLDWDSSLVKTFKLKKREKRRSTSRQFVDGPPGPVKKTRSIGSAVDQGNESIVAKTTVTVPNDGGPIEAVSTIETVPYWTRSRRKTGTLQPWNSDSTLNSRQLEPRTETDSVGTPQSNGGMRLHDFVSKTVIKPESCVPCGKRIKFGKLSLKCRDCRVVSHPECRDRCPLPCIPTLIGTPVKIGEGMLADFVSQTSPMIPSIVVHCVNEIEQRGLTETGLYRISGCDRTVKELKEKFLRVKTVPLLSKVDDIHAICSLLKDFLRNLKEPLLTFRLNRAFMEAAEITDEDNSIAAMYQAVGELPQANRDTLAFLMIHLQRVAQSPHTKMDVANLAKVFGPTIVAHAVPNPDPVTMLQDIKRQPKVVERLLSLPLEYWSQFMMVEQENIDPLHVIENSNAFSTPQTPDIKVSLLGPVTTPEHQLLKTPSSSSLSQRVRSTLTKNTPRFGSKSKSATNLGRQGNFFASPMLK
Turning to `COc1cc(OC)c(C(=O)NCCCn2ccnc2)cc1OC`, the inhibition is 3.26%.
Consider `O=C(Nc1cccnc1)c1ccco1`, for which the inhibition is -3.68%.
Take `CC(=O)N(C)c1ccc(NC(=O)Cc2cccs2)cc1`: the inhibition is -7.79%.
Then `COC(=O)Cn1c2c(c3cc(C)ccc31)CCCC2NC(C)c1ccccc1` (stereo not given), with 12.5%; and `Cc1ccc2nc(N3C(=O)C(O)=C(C(=O)c4ccc(C)o4)C3c3ccco3)sc2c1` (stereo not given), with 14.4%.
For `CCOc1ccc2nc(N3C(=O)C(O)=C(C(=O)c4ccco4)C3c3ccco3)sc2c1` (stereo not given) the value was 10.3%.
As to `CCN1CCN(C(c2cccnc2)c2c(NC(=O)c3ccco3)sc(C)c2C)CC1` (stereo not given), the inhibition was 3.07%.
Then `O=[N+]([O-])c1ccc(O)c(CNCc2ccccc2)c1`, with 5.59%; and `Oc1ccc(N=Cc2ccc(OCc3ccccc3)cc2)cc1`, with 9.78%; and `Oc1ccc(C=NC2CCCCC2)cc1`, with -1.9%.
Turning to `Oc1c(C=Nc2ccccc2)sc2ccccc12`, the inhibition is 6.75%.
For `CC1CCCC(C)N1/N=C/c1ccc(O)cc1` (stereo not given) the value was 21.4%; for `Cc1ccc(C(C(=O)NC2CCCCC2)N(Cc2ccco2)C(=O)Cc2c[nH]c3ccccc23)o1` (stereo not given), 9.31%.
For `COc1cc(OC)cc(C(=O)NCCCN2CCOCC2)c1` the value was 5.65%.
Then `CCc1c(C)nc(SCC(=O)N2CCCCC2)[nH]c1=O`, with 0.74%.
With `O=C1c2ccccc2C(=O)N1CCCCSc1nnc(-c2ccc(OC(F)F)cc2)o1`, the inhibition was -1.82%.
Then `CC(CNC(=O)Cn1ccc(N)nc1=O)c1ccccc1` (stereo not given), with -5.59%; and `COc1cc(/C=C2/C(=N)N3C(=NC2=O)SN=C3S(C)(=O)=O)ccc1OS(=O)(=O)c1ccc(C)cc1`, with 11.8%; and `COc1cc(/C=C2/C(=N)N3N=C(CC(=O)N4CCOCC4)SC3=NC2=O)ccc1OCc1ccccc1`, with 11.5%.
For `CCN(CC)c1ccc(/C=C2\C(=N)N3N=C(CC(=O)N4CCOCC4)SC3=NC2=O)cc1` the value was 5.98%; for `COc1cc(/C=C2\C(=N)N3N=C(S(C)(=O)=O)SC3=NC2=O)ccc1OS(=O)(=O)c1ccc(C)cc1`, 23.8%.
For `CSc1ccc(/C=C2\C(=N)N3N=C(CC(=O)N4CCOCC4)SC3=NC2=O)cc1` the value was -13.1%.
Take `Cc1ccc(/C=C2\C(=N)N3N=C(CC(=O)N4CCCCC4)SC3=NC2=O)cc1`: the inhibition was 7.03%.
As to `Cc1ccc(/C=C2/C(=N)N3N=C(CC(=O)N4CCCC4)SC3=NC2=O)cc1`, the inhibition was 1.49%.
Then `COc1ccc(/C=C2\C(=N)N3N=C(CC(=O)N4CCOCC4)SC3=NC2=O)cc1`, with 5.52%.
For `CCCc1nc(NC(=O)c2ccccc2)nc(NC(=O)c2ccccc2)n1` the value was 3.82%; for `Cc1nc(-c2ccccc2)cc(-c2ccccc2)n1`, 12.4%.
For `CN1CCN(/N=C/c2ccc(Cl)c(Cl)c2)CC1`, the inhibition is -7.71%.
With `Cc1ccc(-c2nc3sc4c(c3c(=O)n2N)CC(C)(C)OC4)cc1`, the inhibition is 3.06%.
Then `CCO[C@H]1OC(C(=O)NC2CC2)=C[C@@H](c2ccc3c(c2)OCO3)[C@@H]1CCCO`, with 6.42%; and `CCCCc1ccc(/C=C2\C(=O)ON=C2c2ccccc2)s1`, with 2.22%; and `CSc1nc2sc3c(c2c(=O)n1C)CCC3`, with 15.1%.
Then `O=C(O)c1ccccc1C(=O)Nc1ccc(Nc2ccc([N+](=O)[O-])cc2[N+](=O)[O-])cc1`, with 15.6%.
For `COc1ccccc1N1C(=O)C2C3CC(c4ccccc4)C(C3)C2C1=O` (stereo not given) the value was 7.95%.
Turning to `O=C(O)CCNS(=O)(=O)c1ccc2c(c1)OCCCO2`, the inhibition is 9.26%.
For `Cc1ccc(Cl)c(NC(=O)CN2C(=O)C(C)N(c3ccc(F)cc3)C2=O)c1Cl` (stereo not given), the inhibition was 15.2%.
For the molecule `Cc1ccc(N2CC(C(=O)Nc3ccc(N4CCOCC4)cc3)CC2=O)cc1C` (stereo not given), the inhibition was 1.23%.
For `Cc1ccc(N2CC(C(=O)Nc3ccc4c(c3)OCCO4)CC2=O)cc1C` (stereo not given) the value was 10.2%; for `CC1CCc2sc(C(=O)NC3CCN(Cc4ccccc4)CC3)cc2C1` (stereo not given), 3.25%; for `Cc1nsc(Nc2ccc([N+](=O)[O-])cc2)c1C#N`, 2.18%.
For `CSc1nsc(/C=C/Nc2ccc(Cl)cc2)c1C#N`, the inhibition is 6.16%.
Then `N#Cc1c(Nc2ccccc2)sc(C(=O)c2ccccc2)c1N`, with -10.7%; and `Cc1nsc(Nc2ccccc2)c1C#N`, with 4.71%.
Then `Cn1ncc2c(Nc3cc(Cl)cc(Cl)c3)ncnc21`, with 11.1%; and `CN(CC(=O)Nc1ccccc1Cl)C(=O)COC(=O)c1ccccc1[N+](=O)[O-]`, with 11.2%; and `Cc1cccc(CCN2CCN=C2Nc2ccccc2)c1`, with 10.2%.
For `CCNS(=O)(=O)c1ccc(NC(=O)c2cccnc2)cc1` the value was -7.35%; for `COc1cc(/C=N/NC(=O)C2CCN(CC(O)COCc3ccccc3)CC2)cc(OC)c1OC` (stereo not given), -0.29%.
Consider `Cn1cc(C(=O)N/N=C/c2cccc(O)c2)ccc1=O`, for which the inhibition is 7.64%.
For `CCOc1ccc(/C=N/NC(=O)C2CC2)cc1OC` the value was 4.39%; for `C=CCOc1ccc(/C=N/NC(=O)C2CCCC2)cc1OCC`, 7.59%.
For `COc1ccc(/C=N/NC(=O)c2cc(C3CC3)[nH]n2)cc1OC` the value was 7.5%.
For the molecule `CCOc1cccc(/C=N/NC(=O)c2cc(C3CC3)[nH]n2)c1O`, the inhibition is 9.09%.
For `COc1ccc(/C=N/NC(=O)c2ccc(=O)n(C)c2)cc1OC` the value was 11.2%; for `CCOc1cc(/C=N/NC(=O)C2CCCC2)ccc1OC(C)C`, 7.91%; for `COc1cc(/C=N/NC(=O)c2ccc(NC(=O)C3CC3)cc2)ccc1OC(C)=O`, 7.67%.
Then `COc1cc(/C=N/NC(=O)c2ccc(NC(=O)C3CCCCC3)cc2)ccc1O`, with 8.05%; and `CCn1cc(/C=C(\NC(=O)c2ccccc2)C(=O)NCCCN2CCOCC2)c2ccccc21`, with 13%; and `COc1ccc(/[N+]([O-])=C/c2ccco2)cc1`, with 9.73%.
Take `CC(C)CNC(=O)NC(=O)COC(=O)c1cc(F)cc(F)c1`: the inhibition is 2.44%.

(Values after PubChem BioAssay AID624330 (Southern Research Specialized Biocontainment Screening …, 2012).)
